40 compounds from PubChem BioAssay (NCI) can be followed below.

About 83,000 compounds went through this panel and 20% of them were active in at least one assay; those are over-represented in the sample as a whole.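 For each line, cells grew in 96-well plates with the test compound present at a single concentration for 48 hours.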 Values without a mark were called inactive. Activity calls are given as the source filed them.

This assay concerns U251 CNS. The assay is described as follows: NCI-60 one-dose screen, 48 h (100 = growth as untreated, 0 = no growth, -100 = all killed). The conditions noted are these: 10 µM unless noted. How it is done: Growth inhibition of the U251 human tumor cell line is measured as a screen for anti-cancer activity. Cells are grown in 96 well plates and exposed to the test compound for 48 hours. Compounds are tested at a single concentration, which is 10^-5 M for most compounds. The reported endpoint is percent growth (GI% or GIPRCNT), where numbers from 0 - 100% represent growth inhibition, and numbers from -100% - 0 represent cell death. For example, a value of 40 represents 60% growth inhibition. A value of 0 means no net growth occurred over the course of the experiment. A value of -40 indicates 40% of cells at the beginning of the experiment died by the end of the experiment. A value of -100 means all cells are dead at the end of the experiment.
NCI-60 Human Tumor Cell Lines Screen was performed using the standard one-dose NCI protocol, which is described in more detail at https://dtp.cancer.gov/discovery_development/nci-60/default.htm.
Compounds with GIPRCNT values below 10 were considered active. Activity score was based on GIPRCNT using the following formula: […]
Score is 0 for GIPRCNT values of 100 or above, 50 for GIPRCNT values of 0, and 100 for GIPRCNT values of -100.
As for `CCOC(=O)C1=C(C(F)(F)F)NC(=O)NC1CN1C(=O)c2ccccc2C1=O` (stereo not given), the growth is 107%.
Regarding `CC(=O)Nc1ccc(CC#N)cc1Br`, the growth was 104%.
Take `CC(C)OC(=O)c1ccc2n1CCCc1cnc(Nc3ccccc3)nc1-2`: the growth was 76.4%.
Regarding `Cc1ccc(C(C)C)c(OCc2ccc(C(=O)N/N=C/c3cccc(O)c3O)cc2)c1`, the growth was 28.3%.
For `CC1=C(C)C[C@]2(C(=O)O[C@H]3CCCC[C@@H]32)[S@](=O)C1` the value was 98.8%; for `O=C(Nc1ccc(-n2cc(-c3ccncc3)c(-c3ccc(Cl)c(O)c3)n2)cc1)c1ccc(Cl)c(Cl)c1`, 34.1%.
As to `O=C(CN1CCN(c2cccc(Cl)c2)CC1)N1CCN(c2nnc(-c3ccc(Cl)cc3)c(-c3ccc(Cl)cc3)n2)CC1`, the growth is 71.7%.
In the case of `COC(=O)/C(Br)=C/c1c[nH]c2ccc(Br)cc12`, the growth is 68.5%.
As for `CC1CCCCC[N+]12CCCC2` (stereo not given), the growth is 85.3%.
For `Cc1ccc(S(=O)(=O)N/N=C2\CC3CCC2C3)cc1` (stereo not given) the value was 96.8%; for `C/C=C(/C)C(=O)OC1C=C(CO)C(=O)C(OC(=O)/C(C)=C\C)C1C(C)C` (stereo not given), -73.8% (active); for `CNCCCNCCCCNCCCN1C(=O)c2ccc3c4c(ccc(c24)C1=O)C(=O)N(CCCNCc1ccccc1OC)C3=O`, 41.2%.
With `Ic1ccc(SSc2ccc(I)cc2)cc1`, the growth is 67.8%.
In the case of `O=C(NC(=S)NNC(=S)NNc1ccccc1)c1ccccc1`, the growth is 48%.
Consider `O=C1C(Cl)=C(SC2=NCCN2)C(=O)c2ccccc21`, for which the growth was 63.9%.
As for `CC1(C)C(O)NC(Cl)=C(C#N)C1(C#N)C#N` (stereo not given), the growth is 110%.
`CC(=O)Nc1ccc(C(=O)/C=C/c2ccc(N(C)C)cc2)cc1`: the growth was 93.9%.
For `N#CCc1ncc(-c2ccc(C(F)(F)F)cc2)c(NC2CCCCCC2)n1` the value was 22.4% [100 µM]; for `NC(N)=N/N=C/c1cccc(Br)c1`, 110%.
On to `CC(=O)Nc1ccc(S(=O)(=O)Cl)cc1`, for which the growth was 95.6%.
As for `COC(c1ccccc1)C(Br)C(=O)c1ccccc1` (stereo not given), the growth was 95.1%.
Consider `CCOC(=O)CSSCC(=O)OCC`, for which the growth is 98.4%.
`COc1ccc(CN2C(=O)/C(=C\C(=O)c3ccc(OCCN4CCCC4)cc3)c3ccccc32)cc1`: the growth is 87.3%.
For the compound `CN1CCN(Cc2ccc(NC(=O)c3ccc(C#Cc4c(N)ncc5ccc(F)cc45)cc3)cc2C(F)(F)F)CC1`, the growth is -75.8% (active).
In the case of `COc1ccc(Cn2cc3c(c2-c2ccc(OC)cc2)CCc2cnoc2-3)cc1`, the growth is 24%.
On to `CCC(C)C1NC(=O)C(CC(C)C)NC(=O)C(C)NC(=O)C(C(C)C)NC(=O)C(CCCCN)NC(=O)C(CC(C)C)NC(=O)C(C(C)C)NC(=O)[C@H](C)NC(=O)C(C(C)CC)NC(=O)C(CCCN=C(N)N)NC(=O)C(CCCCN)NC(=O)C(CCCN=C(N)N)NC(=O)C(CCCCN)NC(=O)C([C@H](C)CC)NC(=O)C(CCCCN)NC1=O` (stereo not given in full), for which the growth was 3.51% (active).
In the case of `COC(=O)CC(=O)C(=O)OC`, the growth was 102%.
For `CNc1ccc(Nc2ccc(S(=O)(=O)O)cc2)c2c1C(=O)c1ccccc1C2=O` the value was 96.6%; for `CCCCCCCCCCC1OC(C)CC(C)O1` (stereo not given), 105%.
As for `CCCCCCCCC/C(=N\NC(=O)c1ccncc1)c1ccc(O)c(O)c1O`, the growth is 12.1%.
Take `COC1(OC)N=C(N)C2(C#N)C3(C(=O)Nc4ccccc43)C12C#N` (stereo not given): the growth was 67.9%.
On to `C/C(=C\c1ccc2ccccc2c1)[N+](=O)[O-]`, for which the growth is 72.7%.
For `O=C(/C=C\c1ccc(NCc2ccc(C(=O)O)cc2)cc1)CCl` the value was 84.5%.
On to `O=C(Nc1ccc(-n2cc(-c3ccncc3)c(-c3ccc(Cl)c(O)c3)n2)cc1)c1ccc(Cl)c(C(F)(F)F)c1`, for which the growth is -49.1% (active).
For `CC(=O)Nc1nc(C)c(C(=O)NNS(=O)(=O)c2ccccc2)s1`, the growth is 103%.
For `CC(=O)N1CCN(CCNC(=O)n2cc(-c3ccncc3)c(-c3ccc(O)c(Cl)c3)n2)CC1`, the growth was 110%.
In the case of `COc1cccc(-c2cc(-c3cc4ccccc4oc3=O)nc(N)n2)c1`, the growth is 110%.
In the case of `CCCCn1c(Cc2ccc(OC)cc2)nc2cc(OC)c(OC)cc2c1=O`, the growth is 87.8%.
In the case of `CN1CCN(Cc2ccc(NC(=O)c3cncc(C#Cc4c(N)ncc5ccc(F)cc45)c3)cc2C(F)(F)F)CC1`, the growth was 43.3%.
As to `O=Nc1c(-c2c(O)[nH]c3cc(Br)ccc23)[nH]c2ccccc12`, the growth is 29.4%.
